Experiment in all cases: DAPPL (digital affinity profiling via proximity ligation, sequencing); 10 mM Tris-HCl pH 7.5, 50 mM NaCl, 1 mM DTT, 4% glycerol, room temperature, 30 min; GST-TFs on glutathione beads, 16-mer random dsDNA library, 0.1% formaldehyde crosslink after washing; high values mean tight binding
In one assay the target is T1, FEV (Homo sapiens, UniProt Q99581 1-238).
T1 sequence: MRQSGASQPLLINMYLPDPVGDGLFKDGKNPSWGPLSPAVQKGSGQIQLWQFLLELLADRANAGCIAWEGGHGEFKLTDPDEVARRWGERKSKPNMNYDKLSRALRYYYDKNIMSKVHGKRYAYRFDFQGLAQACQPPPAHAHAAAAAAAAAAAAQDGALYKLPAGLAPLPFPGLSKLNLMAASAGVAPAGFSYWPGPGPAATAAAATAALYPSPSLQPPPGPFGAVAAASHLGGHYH
The note with it: protein: recombinant; tags: N-terminal GST; dsDNA, one strand shown. The procedure, abridged: (§1)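 Binding signal is each hexamer's read frequency for a factor divided by its frequency in the tag-only sample. The factors were GST-fused human transcription factors from yeast, captured on glutathione beads, DNA-barcoded and pooled with that sample. Pools were incubated with 200 nmole of a random double-stranded 16-mer DNA library in Tris/NaCl/DTT/glycerol buffer at room temperature for 30 min, then washed, crosslinked with 0.1% formaldehyde, proximity-ligated with BsaI/T4 ligase (1 h, 37 °C), PCR-amplified and sequenced on an Illumina NextSeq500.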

In the next assay the target is ETV5 (Homo sapiens, UniProt P41161 1-510). The following applies: protein: recombinant; tags: N-terminal GST; dsDNA, one strand shown. The procedure, abridged: as §1
In the next assay the target is HSF1 (Homo sapiens, UniProt Q00613 1-529). The note with it: protein: recombinant; tags: N-terminal GST; chain copies: 3; dsDNA, one strand shown. The procedure, abridged: as §1
A further assay addresses T2, SPIC (Homo sapiens, UniProt Q8N5J4 1-248).
T2 sequence: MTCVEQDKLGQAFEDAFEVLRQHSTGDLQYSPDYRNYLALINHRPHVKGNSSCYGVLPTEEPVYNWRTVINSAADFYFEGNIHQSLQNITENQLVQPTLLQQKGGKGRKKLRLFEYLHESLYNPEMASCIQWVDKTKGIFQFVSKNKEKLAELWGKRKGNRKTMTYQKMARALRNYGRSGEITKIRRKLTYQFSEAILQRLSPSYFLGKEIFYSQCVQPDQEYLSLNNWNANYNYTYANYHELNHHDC
The note with it: protein: recombinant; tags: N-terminal GST; dsDNA, one strand shown. The procedure, abridged: as §1

The next assay deals with ELF4 (Homo sapiens, UniProt Q99607 1-663). The following applies: protein: recombinant; tags: N-terminal GST; dsDNA, one strand shown. The procedure, abridged:
as §1

For the next assay, the target named is T3, ELK4 (Homo sapiens, UniProt P28324-2 1-405).
T3 sequence: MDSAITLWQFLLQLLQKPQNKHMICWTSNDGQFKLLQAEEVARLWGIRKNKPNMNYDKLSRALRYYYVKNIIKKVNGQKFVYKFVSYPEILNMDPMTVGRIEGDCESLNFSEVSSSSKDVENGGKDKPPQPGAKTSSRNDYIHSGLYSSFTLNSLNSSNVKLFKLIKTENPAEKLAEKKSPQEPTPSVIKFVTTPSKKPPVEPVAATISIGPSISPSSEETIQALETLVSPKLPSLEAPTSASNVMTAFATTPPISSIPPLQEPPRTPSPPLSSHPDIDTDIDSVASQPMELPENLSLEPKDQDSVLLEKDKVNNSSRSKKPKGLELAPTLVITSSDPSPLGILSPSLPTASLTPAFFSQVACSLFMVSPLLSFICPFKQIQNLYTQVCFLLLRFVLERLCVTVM
The following applies: protein: recombinant; tags: N-terminal GST; dsDNA, one strand shown. The procedure, abridged:
as §1

In another assay the target is T4, ETV2 (Homo sapiens, UniProt O00321 1-342).
T4 sequence: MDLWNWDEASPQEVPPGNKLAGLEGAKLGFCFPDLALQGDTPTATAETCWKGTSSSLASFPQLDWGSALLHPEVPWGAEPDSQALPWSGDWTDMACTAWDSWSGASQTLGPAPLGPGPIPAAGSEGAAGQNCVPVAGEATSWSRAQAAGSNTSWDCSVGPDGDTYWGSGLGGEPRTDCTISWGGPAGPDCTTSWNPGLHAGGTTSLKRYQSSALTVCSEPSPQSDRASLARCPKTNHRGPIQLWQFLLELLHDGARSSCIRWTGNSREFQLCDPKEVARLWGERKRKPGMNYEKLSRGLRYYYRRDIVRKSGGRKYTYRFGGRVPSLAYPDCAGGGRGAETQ
The note with it: protein: recombinant; tags: N-terminal GST; dsDNA, one strand shown. The procedure, abridged:
as §1

In the next assay the target is T5, ELF3 (Homo sapiens, UniProt P78545 1-371).
T5 sequence: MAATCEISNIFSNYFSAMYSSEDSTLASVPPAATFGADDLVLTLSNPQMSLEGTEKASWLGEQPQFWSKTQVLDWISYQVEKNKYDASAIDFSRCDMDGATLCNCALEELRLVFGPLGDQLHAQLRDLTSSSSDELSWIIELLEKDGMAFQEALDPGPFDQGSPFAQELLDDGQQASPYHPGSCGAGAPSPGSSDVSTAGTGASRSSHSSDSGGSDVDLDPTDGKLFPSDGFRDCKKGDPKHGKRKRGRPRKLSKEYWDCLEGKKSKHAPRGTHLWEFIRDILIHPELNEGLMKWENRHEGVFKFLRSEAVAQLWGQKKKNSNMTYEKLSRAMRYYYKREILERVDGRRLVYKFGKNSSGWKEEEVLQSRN
The following applies: protein: recombinant; tags: N-terminal GST; dsDNA, one strand shown. The procedure, abridged: as §1

For a further assay, the target named is CRX (Homo sapiens, UniProt O43186 1-299). The note with it: protein: recombinant; tags: N-terminal GST; dsDNA, one strand shown. The procedure, abridged: as §1
A further assay deals with ETV1 (Homo sapiens, UniProt P50549 1-477). The note with it: protein: recombinant; tags: N-terminal GST; dsDNA, one strand shown. The procedure, abridged: as §1
The target of another assay is T6, ERF (Homo sapiens, UniProt P50548 1-548).
T6 sequence: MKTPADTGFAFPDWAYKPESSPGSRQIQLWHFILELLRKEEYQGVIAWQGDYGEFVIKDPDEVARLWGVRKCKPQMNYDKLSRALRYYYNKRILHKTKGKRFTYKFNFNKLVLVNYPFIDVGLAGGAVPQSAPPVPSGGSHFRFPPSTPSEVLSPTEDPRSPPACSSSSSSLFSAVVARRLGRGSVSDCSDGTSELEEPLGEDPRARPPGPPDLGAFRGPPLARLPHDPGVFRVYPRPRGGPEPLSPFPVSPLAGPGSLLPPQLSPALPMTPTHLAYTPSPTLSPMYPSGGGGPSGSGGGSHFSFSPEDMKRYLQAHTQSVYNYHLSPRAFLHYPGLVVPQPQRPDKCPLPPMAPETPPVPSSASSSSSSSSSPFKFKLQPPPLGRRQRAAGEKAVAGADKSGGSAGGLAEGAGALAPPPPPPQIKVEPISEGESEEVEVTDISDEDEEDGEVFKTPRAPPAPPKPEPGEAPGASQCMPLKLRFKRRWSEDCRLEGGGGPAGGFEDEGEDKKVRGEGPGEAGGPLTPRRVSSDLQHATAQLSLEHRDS
The following applies: protein: recombinant; tags: N-terminal GST; dsDNA, one strand shown. The procedure, abridged:
as §1

The next assay has as its target T7, ETV3L (Homo sapiens, UniProt Q6ZN32 1-361).
T7 sequence: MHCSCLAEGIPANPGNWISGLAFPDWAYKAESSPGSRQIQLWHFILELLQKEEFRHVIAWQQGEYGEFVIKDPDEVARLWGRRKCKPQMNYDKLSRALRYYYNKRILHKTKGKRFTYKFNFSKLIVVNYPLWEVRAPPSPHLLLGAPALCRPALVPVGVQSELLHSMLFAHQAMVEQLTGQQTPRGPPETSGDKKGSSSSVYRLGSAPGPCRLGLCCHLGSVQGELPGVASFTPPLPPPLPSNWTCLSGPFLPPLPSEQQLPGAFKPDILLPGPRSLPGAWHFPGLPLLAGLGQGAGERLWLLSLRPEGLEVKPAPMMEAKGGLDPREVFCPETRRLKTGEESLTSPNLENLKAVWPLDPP
The note with it: protein: recombinant; tags: N-terminal GST; dsDNA, one strand shown. The procedure, abridged:
as §1

The next assay has as its target T8, ETS2 (Homo sapiens, UniProt P15036 1-469).
T8 sequence: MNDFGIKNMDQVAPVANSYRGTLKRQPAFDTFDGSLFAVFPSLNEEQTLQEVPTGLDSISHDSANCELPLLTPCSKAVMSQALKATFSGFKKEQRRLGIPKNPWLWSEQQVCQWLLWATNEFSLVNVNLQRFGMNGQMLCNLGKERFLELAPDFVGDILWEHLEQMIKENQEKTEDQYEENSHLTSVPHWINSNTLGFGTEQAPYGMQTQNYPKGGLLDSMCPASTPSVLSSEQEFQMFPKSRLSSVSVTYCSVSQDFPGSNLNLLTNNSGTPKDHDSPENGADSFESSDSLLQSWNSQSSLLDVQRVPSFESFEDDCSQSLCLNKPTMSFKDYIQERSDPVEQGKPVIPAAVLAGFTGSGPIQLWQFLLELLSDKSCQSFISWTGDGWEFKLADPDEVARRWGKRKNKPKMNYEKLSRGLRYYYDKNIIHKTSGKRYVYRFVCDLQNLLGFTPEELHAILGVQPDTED
The note with it: protein: recombinant; tags: N-terminal GST; dsDNA, one strand shown. The procedure, abridged: as §1

The next assay concerns the target T9, SPDEF (Homo sapiens, UniProt O95238 1-335).
T9 sequence: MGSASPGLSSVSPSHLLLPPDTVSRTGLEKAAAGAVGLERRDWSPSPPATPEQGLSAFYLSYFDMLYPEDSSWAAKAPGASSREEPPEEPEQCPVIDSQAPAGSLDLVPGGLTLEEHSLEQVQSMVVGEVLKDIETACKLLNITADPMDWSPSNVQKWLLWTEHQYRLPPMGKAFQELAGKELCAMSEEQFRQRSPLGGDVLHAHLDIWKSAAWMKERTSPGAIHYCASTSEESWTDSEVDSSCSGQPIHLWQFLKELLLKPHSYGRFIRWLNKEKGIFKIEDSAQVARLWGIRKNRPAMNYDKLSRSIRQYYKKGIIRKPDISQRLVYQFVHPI
The following applies: protein: recombinant; tags: N-terminal GST; dsDNA, one strand shown. The procedure, abridged: as §1

In a further assay the target is T10, ETV7 (Homo sapiens, UniProt Q9Y603 1-341).
T10 sequence: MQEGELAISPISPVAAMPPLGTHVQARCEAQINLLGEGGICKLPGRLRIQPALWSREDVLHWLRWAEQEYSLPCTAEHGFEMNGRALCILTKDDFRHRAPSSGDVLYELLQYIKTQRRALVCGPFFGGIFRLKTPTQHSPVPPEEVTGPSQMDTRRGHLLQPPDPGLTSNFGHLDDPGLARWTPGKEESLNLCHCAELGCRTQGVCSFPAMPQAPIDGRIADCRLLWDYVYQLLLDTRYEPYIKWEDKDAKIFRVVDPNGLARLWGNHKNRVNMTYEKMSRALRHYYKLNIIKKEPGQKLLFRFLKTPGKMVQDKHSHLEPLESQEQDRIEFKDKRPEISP
The following applies: protein: recombinant; tags: N-terminal GST; dsDNA, one strand shown. The procedure, abridged:
as §1

Another assay deals with T11, ELF5 (Homo sapiens, UniProt Q9UKW6-2 1-255).
T11 sequence: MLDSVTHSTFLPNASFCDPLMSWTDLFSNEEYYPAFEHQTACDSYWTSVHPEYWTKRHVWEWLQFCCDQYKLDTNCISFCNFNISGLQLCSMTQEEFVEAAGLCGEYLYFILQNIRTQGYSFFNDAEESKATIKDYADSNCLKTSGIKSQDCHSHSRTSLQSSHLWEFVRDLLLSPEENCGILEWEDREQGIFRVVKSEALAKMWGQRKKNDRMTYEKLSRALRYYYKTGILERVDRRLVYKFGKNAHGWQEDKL
The following applies: protein: recombinant; tags: N-terminal GST; dsDNA, one strand shown. The procedure, abridged: as §1

The target in the next assay is T12, ETV3 (Homo sapiens, UniProt P41162-2 1-143).
T12 sequence: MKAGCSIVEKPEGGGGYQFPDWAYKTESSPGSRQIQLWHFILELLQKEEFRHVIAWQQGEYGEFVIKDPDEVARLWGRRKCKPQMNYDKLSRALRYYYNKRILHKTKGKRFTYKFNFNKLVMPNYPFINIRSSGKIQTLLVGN
The following applies: protein: recombinant; tags: N-terminal GST; dsDNA, one strand shown. The procedure, abridged:
as §1

A further assay has as its target ETV6 (Homo sapiens, UniProt P41212 1-452). The following applies: protein: recombinant; tags: N-terminal GST; dsDNA, one strand shown. The procedure, abridged: as §1

Chain of ETV6 (P41212 whole entry): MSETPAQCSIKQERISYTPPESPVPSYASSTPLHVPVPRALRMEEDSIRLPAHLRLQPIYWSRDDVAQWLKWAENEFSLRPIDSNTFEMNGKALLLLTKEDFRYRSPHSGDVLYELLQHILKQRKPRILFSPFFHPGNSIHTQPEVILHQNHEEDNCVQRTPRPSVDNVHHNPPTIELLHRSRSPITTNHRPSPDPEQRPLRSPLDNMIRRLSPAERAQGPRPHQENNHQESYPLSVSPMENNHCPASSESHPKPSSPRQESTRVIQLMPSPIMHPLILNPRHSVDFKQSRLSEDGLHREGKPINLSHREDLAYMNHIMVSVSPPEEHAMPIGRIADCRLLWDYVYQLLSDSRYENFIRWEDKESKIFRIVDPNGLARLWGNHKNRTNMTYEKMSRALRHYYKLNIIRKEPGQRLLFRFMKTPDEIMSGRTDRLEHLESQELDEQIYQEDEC
Chain of ETV5 (P41161 whole entry): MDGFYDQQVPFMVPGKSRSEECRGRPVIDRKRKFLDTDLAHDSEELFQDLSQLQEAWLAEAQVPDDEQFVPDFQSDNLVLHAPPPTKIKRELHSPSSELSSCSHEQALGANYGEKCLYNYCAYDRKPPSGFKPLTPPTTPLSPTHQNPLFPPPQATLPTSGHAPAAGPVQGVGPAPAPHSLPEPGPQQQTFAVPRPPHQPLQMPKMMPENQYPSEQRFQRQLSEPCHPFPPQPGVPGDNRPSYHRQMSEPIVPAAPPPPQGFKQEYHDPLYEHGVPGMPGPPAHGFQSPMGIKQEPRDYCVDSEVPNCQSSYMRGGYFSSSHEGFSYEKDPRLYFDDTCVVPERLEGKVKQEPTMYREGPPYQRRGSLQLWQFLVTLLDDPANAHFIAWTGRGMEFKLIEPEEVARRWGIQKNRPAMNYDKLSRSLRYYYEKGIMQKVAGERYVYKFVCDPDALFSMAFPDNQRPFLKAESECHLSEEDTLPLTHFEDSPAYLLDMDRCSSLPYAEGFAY
Chain of ETV1 (P50549 whole entry): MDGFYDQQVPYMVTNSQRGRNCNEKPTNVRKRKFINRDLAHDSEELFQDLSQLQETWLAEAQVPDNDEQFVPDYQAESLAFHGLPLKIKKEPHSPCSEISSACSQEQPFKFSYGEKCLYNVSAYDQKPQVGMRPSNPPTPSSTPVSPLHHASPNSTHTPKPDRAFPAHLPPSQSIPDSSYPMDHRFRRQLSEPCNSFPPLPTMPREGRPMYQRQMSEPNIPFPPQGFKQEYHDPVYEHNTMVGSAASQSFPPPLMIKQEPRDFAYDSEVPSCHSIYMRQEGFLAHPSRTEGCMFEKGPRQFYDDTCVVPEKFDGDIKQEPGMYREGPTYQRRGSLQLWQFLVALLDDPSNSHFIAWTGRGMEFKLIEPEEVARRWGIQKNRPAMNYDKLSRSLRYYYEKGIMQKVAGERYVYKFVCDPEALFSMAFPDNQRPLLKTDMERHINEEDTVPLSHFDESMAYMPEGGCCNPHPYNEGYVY
Chain of ELF4 (Q99607 whole entry): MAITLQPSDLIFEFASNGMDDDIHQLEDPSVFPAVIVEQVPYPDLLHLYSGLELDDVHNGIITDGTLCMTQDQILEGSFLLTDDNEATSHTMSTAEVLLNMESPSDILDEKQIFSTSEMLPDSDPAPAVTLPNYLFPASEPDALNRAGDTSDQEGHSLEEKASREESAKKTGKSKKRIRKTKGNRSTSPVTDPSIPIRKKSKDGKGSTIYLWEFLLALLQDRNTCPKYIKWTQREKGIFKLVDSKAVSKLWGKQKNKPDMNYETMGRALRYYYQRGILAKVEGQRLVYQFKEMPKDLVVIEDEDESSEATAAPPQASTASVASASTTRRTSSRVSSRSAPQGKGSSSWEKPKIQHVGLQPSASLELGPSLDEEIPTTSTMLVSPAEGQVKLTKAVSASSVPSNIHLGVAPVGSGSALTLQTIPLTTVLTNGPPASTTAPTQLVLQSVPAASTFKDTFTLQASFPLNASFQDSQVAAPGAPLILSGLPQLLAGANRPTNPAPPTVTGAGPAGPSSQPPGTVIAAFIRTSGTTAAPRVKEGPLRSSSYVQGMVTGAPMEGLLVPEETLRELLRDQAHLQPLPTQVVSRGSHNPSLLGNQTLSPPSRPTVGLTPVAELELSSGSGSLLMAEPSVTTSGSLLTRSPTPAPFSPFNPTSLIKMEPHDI
Chain of CRX (O43186 whole entry): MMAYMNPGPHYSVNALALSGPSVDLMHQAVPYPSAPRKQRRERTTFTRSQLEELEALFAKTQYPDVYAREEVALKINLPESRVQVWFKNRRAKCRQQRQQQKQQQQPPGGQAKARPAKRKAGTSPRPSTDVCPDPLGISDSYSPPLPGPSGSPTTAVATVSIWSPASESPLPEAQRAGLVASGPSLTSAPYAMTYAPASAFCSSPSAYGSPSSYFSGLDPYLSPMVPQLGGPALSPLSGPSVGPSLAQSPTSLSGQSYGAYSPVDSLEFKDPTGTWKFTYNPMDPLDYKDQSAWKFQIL
Chain of HSF1 (Q00613 whole entry): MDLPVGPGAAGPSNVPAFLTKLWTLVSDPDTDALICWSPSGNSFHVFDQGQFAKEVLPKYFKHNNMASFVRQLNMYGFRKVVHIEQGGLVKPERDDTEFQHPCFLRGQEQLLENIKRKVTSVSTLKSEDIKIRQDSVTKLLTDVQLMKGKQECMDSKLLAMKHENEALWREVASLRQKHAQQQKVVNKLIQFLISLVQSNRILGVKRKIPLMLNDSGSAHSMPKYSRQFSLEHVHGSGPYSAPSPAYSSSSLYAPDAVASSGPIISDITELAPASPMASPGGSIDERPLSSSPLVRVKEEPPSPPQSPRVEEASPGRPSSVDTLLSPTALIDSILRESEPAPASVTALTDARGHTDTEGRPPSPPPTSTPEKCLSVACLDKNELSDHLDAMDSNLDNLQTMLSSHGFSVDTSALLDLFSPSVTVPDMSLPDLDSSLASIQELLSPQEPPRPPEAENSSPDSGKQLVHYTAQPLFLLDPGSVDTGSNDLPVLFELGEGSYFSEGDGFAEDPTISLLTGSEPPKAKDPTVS

CTTCAC: the binding signal with FEV was 1.34 fold enrichment (6-mer frequency, TF over GST control); with ETV5 it was 1.37 fold enrichment (6-mer frequency, TF over GST control); in the assay with HSF1 it was 1.18 fold enrichment (6-mer frequency, TF over GST control); in the assay with SPIC it was 1.57 fold enrichment (6-mer frequency, TF over GST control); with ELF4 it was 1.33 fold enrichment (6-mer frequency, TF over GST control); with ELK4 it was 1.45 fold enrichment (6-mer frequency, TF over GST control). Besides, the binding signal was 1.43 fold enrichment (6-mer frequency, TF over GST control) with ETV2; 1.54 fold enrichment (6-mer frequency, TF over GST control) with ELF3; 1.17 fold enrichment (6-mer frequency, TF over GST control) with CRX; 1.37 fold enrichment (6-mer frequency, TF over GST control) with ETV1; 1.44 fold enrichment (6-mer frequency, TF over GST control) with ERF; 1.44 fold enrichment (6-mer frequency, TF over GST control) with ETV3L. The binding signal was 1.36 fold enrichment (6-mer frequency, TF over GST control) in the assay with ETS2; 1.4 fold enrichment (6-mer frequency, TF over GST control) in the assay with SPDEF; 1.45 fold enrichment (6-mer frequency, TF over GST control) with ETV7; 1.38 fold enrichment (6-mer frequency, TF over GST control) in the assay with ELF5; 1.45 fold enrichment (6-mer frequency, TF over GST control) in the assay with ETV3; 1.43 fold enrichment (6-mer frequency, TF over GST control) in the assay with ETV6.

Source of the values: PMC7862700, “An all-to-all approach to the identification of sequence-specific readers for epigenetic DNA modifications on cytosine”.
